According to PubChem BioAssay (NCATS):
Inconclusive results are not listed. Entries that show only a call come without a potency. Values without a mark were called inactive. Activity calls are given as the source filed them. Calls follow the shape of the dose curve; as a rule, active = well fitted cell-killing curve with a large enough effect; inconclusive = small, poorly fitted or top-dose-only effect, or effect the other way; inactive = flat fitted curve, though single readings scatter.

Legend:
Test in all cases: Primary qHTS to identify gynecologic anti-cancer compounds using libraries of approved drugs and bioactive compounds (AID 1345084); also: nearly all actives have a fitted effect of over 55% in size
Conditions in all cases: Gynecologic cancer cell panel viability, ATPlite luminescence, 48 h; series mostly up to 57.5 µM
OV90 = tested on: OV90
Method in brief: (§1)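 ATP-based viability (ATPlite), 1,000 cells/well, 16 h pre-incubation, 48 h compound at 37 C, 5% CO2, 15 min RT before read.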

PA-1 = tested on: PA-1
Method in brief: as §1

SKOV3 = tested on: SKOV3
Method in brief: as §1

Tov-21-G = tested on: Tov-21-G
Method in brief: as §1

Tov112D = tested on: Tov112D
Method in brief: as §1
Potency is read from the fitted curve at half-maximal effect.

NC(=O)[C@H](Cc1ccccc1)NC(=O)[C@H](CCCN=C(N)N)NC(=O)C12CC3CC(CC(C3)C1)C2
activity change, negative = cytotoxicity (OV90): -0.378% [at 11.6 µM] | activity change, negative = cytotoxicity (PA-1): 5.55% [at 11.6 µM] | activity change, negative = cytotoxicity (SKOV3): 6.06% [at 11.6 µM] | activity change, negative = cytotoxicity (Tov-21-G): 4.32% [at 11.6 µM] | activity change, negative = cytotoxicity (Tov112D): -1.65% [at 11.6 µM]

Cc1noc2c1-c1ccccc1C(c1ccc(Cl)cc1)=N[C@H]2CC(N)=O
Potency (OV90): inactive | Potency (PA-1): inactive | Potency (SKOV3): inactive | Potency (Tov-21-G): inactive | Potency (Tov112D): inactive

C[C@]12CCC[C@](C)(C(=O)O)C1[C@@H](O)[C@@H](O)C13CC(CCC12)C(CO)(O[C@@H]1O[C@H](CO)[C@@H](O)[C@H](O)[C@H]1O)C3 (some centres undefined)
Potency (OV90): inactive | Potency (PA-1): inactive | Potency (SKOV3): inactive | Potency (Tov-21-G): inactive | Potency (Tov112D): inactive

CC(C(=O)Nc1cc(C#N)ccc1CCCC(=O)O)c1ccc(F)c2ccccc12 (centres undefined)
Potency (OV90): inactive | Potency (PA-1): inactive | Potency (SKOV3): inactive | Potency (Tov-21-G): inactive | Potency (Tov112D): inactive

CC(=O)/C=C/C1(O)C(C)(C)CC(O)CC1(C)O (centres undefined)
Potency (OV90): inactive | Potency (PA-1): inactive | Potency (SKOV3): inactive | Potency (Tov-21-G): inactive | Potency (Tov112D): inactive

O=C(O)C1(c2ccc(-c3ccc(Cl)c(Cl)c3)c(F)c2)CC1
Potency (OV90): inactive | Potency (PA-1): inactive | Potency (SKOV3): inactive | Potency (Tov-21-G): inactive | Potency (Tov112D): inactive

COC(=O)CCC1(C)C(C(C)(C)O)C(O)CC2(C)Oc3c(C)c4c(c(OC)c3CC21)C(=O)OC4 (centres undefined)
Potency (OV90): inactive | Potency (PA-1): inactive | Potency (SKOV3): inactive | Potency (Tov112D): inactive

COc1cc(/C=C/C(=O)O[C@H]2[C@H](O)[C@@H](CO)O[C@@]2(CO)O[C@H]2O[C@H](CO)[C@@H](O)[C@H](O)[C@H]2O)cc(OC)c1O
Potency (OV90): inactive | Potency (PA-1): inactive | Potency (SKOV3): inactive | Potency (Tov-21-G): inactive | Potency (Tov112D): inactive

C[C@@H]1CC[C@]2(C(=O)O)CC[C@]3(C)C(=CCC4[C@@]5(C)C[C@@H](O)[C@H](O)[C@@](C)(CO)C5CC[C@]43C)C2[C@H]1C (some centres undefined)
Potency (OV90): inactive | Potency (PA-1): inactive | Potency (SKOV3): inactive | Potency (Tov-21-G): inactive | Potency (Tov112D): inactive

CC1(C)CCC[C@@]2(C)[C@H]1[C@H](O)C=C(CO)[C@]2(O)CO
Potency (OV90): inactive | Potency (PA-1): inactive | Potency (SKOV3): inactive | Potency (Tov-21-G): inactive | Potency (Tov112D): inactive

Cc1nnc(-c2sc(NC(=O)[C@H](C(C)C)n3c(=O)[nH]c4ccccc4c3=O)nc2C)o1
Potency (OV90): inactive | Potency (PA-1): inactive | Potency (SKOV3): inactive | Potency (Tov112D): inactive

CC1CC=C2C1CC1(O)C(=O)CC2(C)C1(C)CO (centres undefined)
Potency (OV90): inactive | Potency (PA-1): inactive | Potency (SKOV3): inactive | Potency (Tov-21-G): inactive | Potency (Tov112D): inactive

On1ncc(C2CCNCC2)c1-c1cccc(-c2ccccc2)c1
Potency (OV90): inactive | Potency (PA-1): inactive | Potency (SKOV3): inactive | Potency (Tov-21-G): inactive | Potency (Tov112D): inactive

COC(=O)C(Cc1ccccc1)NC(=O)c1ccccc1 (centres undefined)
Potency (OV90): inactive | Potency (PA-1): inactive | Potency (SKOV3): inactive | Potency (Tov-21-G): inactive | Potency (Tov112D): inactive

CNc1nc(Cc2ccccc2)nc2c1CCNC[C@@H]2C
Potency (OV90): inactive | Potency (PA-1): inactive | Potency (SKOV3): inactive | Potency (Tov-21-G): inactive | Potency (Tov112D): inactive

COCc1c(O)c(C(=O)O)c(C)c2c1OC(=O)c1c(C)cc(O)c(CO)c1O2
Potency (OV90): inactive | Potency (PA-1): inactive | Potency (SKOV3): inactive | Potency (Tov-21-G): inactive | Potency (Tov112D): inactive

CC1=C(CO)CC(C(C)C2CCC3C4CC=C5CC(OC6OC(COC7OC(CO)C(O)C(O)C7O)C(O)C(O)C6O)CC(O)C5(C)C4CCC23C)OC1=O (centres undefined)
Potency (OV90): inactive | Potency (PA-1): inactive | Potency (SKOV3): inactive | Potency (Tov-21-G): inactive | Potency (Tov112D): inactive

CNC(C)C(=O)NC(C(=O)N1CCCC1C(=O)Nc1cccc2ncccc12)C(C)C (centres undefined)
Potency (OV90): inactive | Potency (PA-1): inactive | Potency (SKOV3): 7.94 µM (active) | Potency (Tov112D): inactive

C=C(CCO)C(=O)OCC1OCC(OC(=O)C(=C)CCO[C@@H]2O[C@H](CO)[C@@H](O)[C@H](O)[C@H]2O)C(O)C1O (some centres undefined)
Potency (OV90): inactive | Potency (PA-1): inactive | Potency (SKOV3): inactive | Potency (Tov-21-G): inactive | Potency (Tov112D): inactive

CC1(C)CC[C@]2(C(=O)O)CC[C@]3(C)C(=CCC4[C@@]5(C)C[C@@H](O)[C@H](O)[C@@](C)(CO)C5[C@H](O)C[C@]43C)[C@@H]2C1 (some centres undefined)
Potency (OV90): inactive | Potency (PA-1): inactive | Potency (Tov-21-G): inactive | Potency (Tov112D): inactive

CC1(C(=O)O)CCCC2(C)C3CCC4CC3(CCC12)CC4C(=O)O (centres undefined)
Potency (OV90): inactive | Potency (PA-1): inactive | Potency (SKOV3): inactive | Potency (Tov-21-G): inactive | Potency (Tov112D): inactive

C=CC(C)(O)CC/C=C(\C)COC1O[C@H](CO)[C@@H](O)[C@H](O)[C@H]1O (some centres undefined)
Potency (OV90): inactive | Potency (PA-1): inactive | Potency (SKOV3): inactive | Potency (Tov-21-G): inactive | Potency (Tov112D): inactive

CC1(C)CC[C@]2(C(=O)O)CC[C@]3(C)C(=CCC4[C@@]5(C)CC[C@H](O[C@@H]6O[C@H](C(=O)O)[C@@H](O)[C@H](O[C@@H]7O[C@H](CO)[C@H](O)[C@H](O)[C@H]7O)[C@H]6O[C@@H]6O[C@H](CO)[C@@H](O)[C@H](O)[C@H]6O)C(C)(C)C5CC[C@]43C)[C@@H]2C1 (some centres undefined)
activity change, negative = cytotoxicity (OV90): 8.65% [at 6.55 µM] | activity change, negative = cytotoxicity (PA-1): 2.41% [at 6.55 µM] | activity change, negative = cytotoxicity (Tov-21-G): -6.57% [at 6.55 µM] | activity change, negative = cytotoxicity (Tov112D): -3.27% [at 6.55 µM]

COc1cc(C[C@@]2(O)CO[C@@H](c3ccc(O[C@@H]4O[C@H](CO)[C@@H](O)[C@H](O)[C@H]4O)c(OC)c3)[C@H]2CO)ccc1O
Potency (OV90): inactive | Potency (PA-1): inactive | Potency (Tov-21-G): inactive | Potency (Tov112D): inactive

CC1=C2C(=O)C=C(CO[C@@H]3O[C@H](CO)[C@@H](O)[C@H](O)[C@H]3O)[C@@H]2[C@H]2OC(=O)[C@H](C)[C@@H]2CC1
Potency (OV90): inactive | Potency (PA-1): inactive | Potency (SKOV3): inactive | Potency (Tov-21-G): inactive | Potency (Tov112D): inactive
